40 compounds from PubChem BioAssay (EPA / NIEHS) can be followed below.

Calls of active or inactive are those of the source. Rule for the calls: active = hit-call score of the fitted dose curve at least 0.9, where 1 is the maximum; inactive = score below 0.9.

A short description of this experiment: ATG_EGR_CIS: Attagene CIS-FACTORIAL HepG2 Assay for human Early Growth Response 1 (EGR1) (AID 2282938). The conditions noted are these: HepG2 Attagene CIS-FACTORIAL EGR reporter mRNA; actives raise or lower the signal. As for the experimental part: ATG_CIS is a cell-based, multiplexed-readout assay that uses HepG2, a human liver cell line, with measurements taken at 24 hours after chemical dosing in a 24-well plate.ATG_EGR_CIS is one of 52 assay component(s) measured or calculated from the ATG_CIS assay. It is designed to make measurements of mRNA induction, a form of inducible reporter, as detected with fluorescence intensity signals by Reverse transcription polymerase chain reaction (RT-PCR) and Capillary electrophoresis technology.Data from the assay component ATG_EGR_CIS was analyzed into 1 assay endpoint. This assay endpoint, ATG_EGR_CIS, was analyzed with bidirectional fitting relative to DMSO as the negative control and baseline of activity. Using a type of inducible reporter, measures of mRNA for gain or loss-of-signal activity can be used to understand the reporter gene at the transcription factor-level as they relate to the gene EGR1. Furthermore, this assay endpoint can be referred to as a primary readout, because this assay has produced multiple assay endpoints where this one serves a reporter gene function. To generalize the intended target to other relatable targets, this assay endpoint is annotated to the dna binding intended target family, where the subfamily is zinc finger.
Human liver HepG2 cells are transiently transfected with multiple reporter transcription units (MRTUs) in 6-well plates using FuGene 6 reagent (Roche; 3 ml FuGene/1 mg DNA). The MRTU constructs are regulated by a cis-regulating element (promoter). […] A major difference between the CIS and TRANS system is that in CIS activities of endogenous TFs are measured, whereas the TRANS assay evaluates changes in activities of exogenous, chimeric NR-Gal4 proteins. […] At the end of 24 hour incubation, total RNA was isolated using TriZol reagent (Invitrogen). The isolated RNA is then reverse-transcribed using oligo(dT) primer and Mo-MLV reverse transcriptase (Invitrogen) with DNAse I (Ambion) treatment for 30 min. The one-tenth of the produced cDNA was amplified by PCR using Taq DNA polymerase (Invitrogen) and two reporter sequence-specific primers. The PCR products were fluorescently labeled by primer extension with 6-arboxyfluorescein (6-FAM) 5'-labeled reporter sequence-specific primer (2 min at 95 C, 20 s at 68 C and 10 min at 72 C) and these products were digested with 5U of HpaI (New England Biolabs) for 2h at 37 C. The fragments were purified using Qiaquick PCR columns (Qiagen), analyzed on an ABI 3130xL genetic analyzer (Applied Biosystems) with peak positions identified by using a set of X-rhodamine (ROX)-labeled MapMarker1000 molecular weight standards (BioVentures). The raw capillary electrophoresis data was processed using Attagraph software (Attagene).
Turning to `C=Cc1ccncc1`, the AC50 (as a rule, the concentration at which the activity in the assay is half-maximal) is 37.1 µM (active). With `Cc1cc(S(=O)(=O)O)ccc1N=Nc1c(O)ccc2ccccc12`, the compound was called inactive. For the compound `CCCCCCC(CO)CCCC` (stereo not given), the call was inactive. Turning to `CCCCCC(C=O)=Cc1ccccc1`, the compound was classed as inactive.

For `Nc1ccc(NCCO)c([N+](=O)[O-])c1`, the compound was called inactive. With `O=C(O)COCC(=O)O`, the compound was called inactive.

Turning to `CCc1ncc(C)[nH]1`, the compound was classed as inactive. For the compound `O=C(O)CCCCCCCCC(=O)O`, the compound was classed as inactive. For `COC(=O)c1ccc(C)cc1C1=NC(C)(C(C)C)C(=O)N1` (stereo not given) (tested in a mixture with another compound), the result was inactive. For the compound `CCCCCCCCCCCCN1CCCCCC1=O`, the compound was classed as inactive. Regarding `Cc1cccc(Nc2ccccc2)c1`, the AC50 is 73.8 µM (active). Take `CCCC(C)=O`: the compound was classed as inactive.

With `CC1=CC[C@@]23C[C@@H]1C(C)(C)[C@@H]2CC[C@H]3C`, the result was inactive.

Take `FC(F)(F)COCC(F)(F)F`: the call was inactive. As to `O=[N+]([O-])c1ccc(O)cc1C(F)(F)F`, the compound was classed as inactive.

As to `CCCCCC(=O)CC`, the outcome was inactive. Take `COCCc1ccc(OCC(O)CNC(C)C)cc1` (stereo not given): the compound was called inactive.

With `CC(=O)C(C)O` (stereo not given), the compound was classed as inactive.

As for `CCCC(=O)OC(C)(C)Cc1ccccc1`, the call was inactive.

On to `Oc1c(Cl)cc(Cl)c(Cl)c1Cc1c(O)c(Cl)cc(Cl)c1Cl`, for which the AC50 is 11.1 µM (active). Take `O=C(Nc1ccc2c(O)c(N=Nc3ccc(N=Nc4ccc(S(=O)(=O)O)cc4)cc3)c(S(=O)(=O)O)cc2c1)c1ccccc1`: the compound was called inactive. As for `C=CCCCCCCCCCC`, the outcome was inactive. For `CN(C)CCOc1ccc(/C(=C(/CCCl)c2ccccc2)c2ccccc2)cc1`, the compound was called inactive. Still for that read-out and setting: next, `CCCCCCCCC=CCCCCCCCC1=NCCN1CCO`: “inactive”; `CCC(=O)O[C@@H]1C[C@H]2CC[C@]1(C)C2(C)C`: “inactive”; `C1CCOC1`: “inactive”.

For the compound `CC(C)=CCCC(C)CC(=O)O` (stereo not given), the compound was called inactive. In the case of `CCCCCCCCCC(C)C=O` (stereo not given), the compound was called inactive.

For the compound `CCCCOC(=O)CCCCCCCC(=O)OCCCC`, the compound was classed as inactive. The same measure, in the same setting: next, `CN(C)CCOC(C)(c1ccccc1)c1ccccn1` (stereo not given): “inactive”; `N[C@@H](Cc1cc(I)c(Oc2cc(I)c(O)c(I)c2)c(I)c1)C(=O)O`: “inactive”; `CC(C)c1ccccc1O`: “inactive”. On the same count and under the same terms, in the case of `OCCCCC(O)CO` (stereo not given) it was “inactive”. The same measure, in the same setting: next, `CC(=O)NCCO`: “inactive”. Turning to `C1=CC2C3C=CC(C3)C2C1` (stereo not given), the compound was classed as inactive.

`CC1(C)COCN1`: the call was inactive. For `OCCc1ccccc1`, the compound was called inactive. Same read-out and setting: next, `COCCOC(=O)c1ccccc1C(=O)OCCOC`: “inactive”; `CCOC(=O)CN`: “inactive”. Same read-out and setting: next, `CC=CC=CCOC(=O)C(C)C`: “inactive”.
